Results from PubChem BioAssay (EPA / NIEHS).
Where “and” joins values, the source holds several entries; their conditions need not be identical. Equal entries are not always repeated. Inconclusive results are not listed. Where a structure was tested more than once in an assay, its records may differ in their call. Calls of active or inactive are those of the source. The calls were made as follows, unless noted: active = hit-call score of the fitted dose curve at least 0.9, where 1 is the maximum; inactive = score below 0.9.

Tests used:
[1] = read-out: solute carrier (SLC22A1), SLC22A1 (gene 6580); assay: LTEA_HepaRG_SLC22A1: Life Technologies and Expression Analysis (LTEA) Assay for solute carrier (SLC22A1) using HepaRG (AID 2283524); settings: mRNA level, 48 h; actives raise or lower the signal
Method in brief: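 HepaRG (human liver line), 48 h dosing in serum-free induction medium; 8 conc., half-log down from 100 uM, 0.5% DMSO vehicle, duplicates. Endpoint: SLC22A1 mRNA, qRT-PCR, housekeeping-normalized; gain/loss fit vs DMSO.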

[2] = read-out: Pyruvate Dehydrogenase Kinase 4 (PDK4), PDK4 (gene 5166); assay: LTEA_HepaRG_PDK4: Life Technologies and Expression Analysis (LTEA) Assay for Pyruvate Dehydrogenase Kinase 4 (PDK4) using HepaRG (AID 2283525); settings: mRNA level, 48 h; actives raise or lower the signal
Method in brief: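 In this multiplexed human HepaRG expression assay, cells are treated 48 h with test chemicals across an eight-point range starting at 100 uM. PDK4 mRNA changes, normalized to ACTB/GAPDH/POLR2A, are fitted in both directions relative to vehicle.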

[3] = read-out: Nuclear factor erythroid 2-related factor 2 (Homo sapiens) (UniProt Q16236); assay: LTEA_HepaRG_NFE2L2: Life Technologies and Expression Analysis (LTEA) Assay for Nuclear factor erythroid 2-related factor 2 (NFE2L2) Transcription Factor using HepaRG (AID 2283527); settings: mRNA level, 48 h; actives raise or lower the signal
Method in brief: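 Transcript level of NFE2L2 is the read-out, measured by microfluidic TaqMan qRT-PCR and normalized to three housekeeping genes. Human HepaRG cultures received test chemical for 48 h at up to 100 uM in half-log steps. Gain or loss of signal is fitted relative to 0.5% DMSO.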

[4] = read-out: succinate dehydrogenase complex iron sulfur subunit B (SDHB), SDHB (gene 6390); assay: LTEA_HepaRG_SDHB: Life Technologies and Expression Analysis (LTEA) Assay for succinate dehydrogenase complex iron sulfur subunit B (SDHB) using HepaRG (AID 2283528); settings: mRNA level, 48 h; actives raise or lower the signal
Method in brief: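 HepaRG, 48 h exposure, 8-pt half-log series from 100 uM in 0.5% DMSO, duplicates. Readout: SDHB mRNA by Fluidigm qRT-PCR vs housekeeping genes; bidirectional fit relative to DMSO.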

[5] = read-out: Signal transducer and activator of transcription 3 (Homo sapiens) (UniProt P40763); assay: LTEA_HepaRG_STAT3: Life Technologies and Expression Analysis (LTEA) Assay for Signal transducer and activator of transcription (STAT3) using HepaRG (AID 2283529); settings: mRNA level, 48 h; actives raise or lower the signal
Method in brief: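 Read-out is STAT3 mRNA level by qRT-PCR, normalized to three housekeeping genes, in human HepaRG liver cells treated for 48 h. Concentrations ran from 100 uM downward in half-log steps; curves were fitted for gain or loss relative to 0.5% DMSO.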

[6] = read-out: solute carrier (SLCO1B1), SLCO1B1 (gene 10599); assay: LTEA_HepaRG_SLCO1B1: Life Technologies and Expression Analysis (LTEA) Assay for solute carrier (SLCO1B1) using HepaRG (AID 2283530); settings: mRNA level, 48 h; actives raise or lower the signal
Method in brief: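 Differentiated human HepaRG cells, plated 48 h, switched to serum-free induction medium and exposed in duplicate for 48 h to 8 half-log concentrations (top 100 uM) in 0.5% DMSO. SLCO1B1 mRNA by TaqMan qRT-PCR, normalized to ACTB/GAPDH/POLR2A.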

[7] = read-out: sulfotransferase 2A1 (SULT2A1), SULT2A1 (gene 6822); assay: LTEA_HepaRG_SULT2A1: Life Technologies and Expression Analysis (LTEA) Assay for sulfotransferase 2A1 (SULT2A1) using HepaRG (AID 2283531); settings: mRNA level, 48 h; actives raise or lower the signal
Method in brief: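 Differentiated human HepaRG cells in serum-free induction medium were exposed for 48 h to eight half-log concentrations (top 100 uM, 0.5% DMSO). SULT2A1 mRNA was measured by qRT-PCR, normalized to ACTB, GAPDH and POLR2A, and fitted bidirectionally against DMSO.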

[8] = read-out: Transforming Growth Factor (TGFA), TGFA (gene 7039); assay: LTEA_HepaRG_TGFA: Life Technologies and Expression Analysis (LTEA) Assay for Transforming Growth Factor (TGFA) using HepaRG (AID 2283532); settings: mRNA level, 48 h; actives raise or lower the signal
Method in brief: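 HepaRG (human liver line), 48 h exposure, 8 conc. half-log down from 100 uM, 0.5% DMSO vehicle, duplicates; serum-free induction medium. TGFA mRNA by TaqMan qRT-PCR, ACTB/GAPDH/POLR2A normalization; gain/loss fit vs DMSO.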

[9] = read-out: Transforming Growth Factor (TGFB1), TGFB1 (gene 7040); assay: LTEA_HepaRG_TGFB1: Life Technologies and Expression Analysis (LTEA) Assay for Transforming Growth Factor (TGFB1) Transporter using HepaRG (AID 2283533); settings: mRNA level, 48 h; actives raise or lower the signal
Method in brief: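 Differentiated human HepaRG cells in serum-free induction medium were exposed in duplicate for 48 h to eight concentrations (top 100 uM, half-log steps, 0.5% DMSO). TGFB1 mRNA was quantified by qRT-PCR, normalized to ACTB, GAPDH, POLR2A, and fitted bidirectionally against DMSO.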

TIMP1, TIMP1 (gene 7076) = assay: LTEA_HepaRG_TIMP1: Life Technologies and Expression Analysis (LTEA) Assay for TIMP1 using HepaRG (AID 2283534); settings: mRNA level, 48 h; actives raise or lower the signal
Method in brief: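 Differentiated human HepaRG cells in serum-free induction medium were exposed 48 h to chemicals (8 half-log concentrations, top 100 uM, 0.5% DMSO). TIMP1 mRNA was quantified by TaqMan qRT-PCR, normalized to ACTB/GAPDH/POLR2A; bidirectional fit versus DMSO.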

[10] = read-out: Tumor necrosis factor receptor 1 (TNFRSF1A), TNFRSF1A (gene 7132); assay: LTEA_HepaRG_TNFRSF1A: Life Technologies and Expression Analysis (LTEA) Assay for Tumor necrosis factor receptor 1 (TNFRSF1A) using HepaRG (AID 2283535); settings: mRNA level, 48 h; actives raise or lower the signal
Method in brief: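 Differentiated human HepaRG cells were exposed in duplicate for 48 h in serum-free induction medium to eight concentrations (top 100 uM, half-log steps, 0.5% DMSO). TNFRSF1A mRNA was quantified by qRT-PCR, normalized to ACTB, GAPDH and POLR2A, then fitted bidirectionally against DMSO.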

[11] = read-out: Thyroid Hormone Responsive (THRSP), THRSP (gene 7069); assay: LTEA_HepaRG_THRSP: Life Technologies and Expression Analysis (LTEA) Assay for Thyroid Hormone Responsive (THRSP) using HepaRG (AID 2283536); settings: mRNA level, 48 h; actives raise or lower the signal
Method in brief: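 mRNA induction or loss relative to 0.5% DMSO vehicle was fitted bidirectionally across an eight-point curve whose highest exposure was 100 uM. Human HepaRG liver cells received chemicals in duplicate over 48 h before RNA extraction.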

[12] = read-out: UDP glucuronosyltransferase (UGT1A1), UGT1A1 (gene 54658); assay: LTEA_HepaRG_UGT1A1: Life Technologies and Expression Analysis (LTEA) Assay for UDP glucuronosyltransferase (UGT1A1) using HepaRG (AID 2283538); settings: mRNA level, 48 h; actives raise or lower the signal
Method in brief: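 Readout is UGT1A1 transcript level by qRT-PCR, normalized to three housekeeping genes, after 48 h chemical treatment of HepaRG cells. Concentrations ran from 100 uM down in half-log steps with 0.5% DMSO, and gain or loss relative to DMSO was fitted.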

[13] = read-out: UDP glucuronosyltransferase (UGT1A6), UGT1A6 (gene 54578); assay: LTEA_HepaRG_UGT1A6: Life Technologies and Expression Analysis (LTEA) Assay for UDP glucuronosyltransferase (UGT1A6) using HepaRG (AID 2283539); settings: mRNA level, 48 h; actives raise or lower the signal
Method in brief: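 Human HepaRG cells were dosed for 48 h in serum-free induction medium with 0.5% DMSO vehicle, eight-point half-log series from 100 uM, in duplicate. UGT1A6 mRNA was measured by qRT-PCR, normalized to ACTB, GAPDH, POLR2A, and fitted bidirectionally against DMSO.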

[14] = read-out: X-box binding protein 1 (XBP1), XBP1 (gene 7494); assay: LTEA_HepaRG_XBP1: Life Technologies and Expression Analysis (LTEA) Assay for X-box binding protein 1 (XBP1) using HepaRG (AID 2283540); settings: mRNA level, 48 h; actives raise or lower the signal
Method in brief: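 Differentiated human HepaRG cells in serum-free induction medium were exposed in duplicate for 48 h to eight half-log concentrations up to 100 uM in 0.5% DMSO. XBP1 mRNA was quantified by qRT-PCR, normalised to ACTB, GAPDH and POLR2A, with bidirectional fitting against DMSO.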

[15] = LTEA_HepaRG_LDH_cytotoxicity: Cytotoxicity Assessment in the Life Technologies and Expression Analysis (LTEA) Assay (AID 2283563; active = hit-call score of the fitted dose curve at least 0.9, where 1 is the maximum;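 as to AC50: LDH activity released into spent culture medium as a marker of cell death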)
Method in brief: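 Differentiated human HepaRG cells, plated 48 h beforehand, were switched to serum-free induction medium and exposed for 48 h to eight half-log concentrations (top 100 uM) in 0.5% DMSO. LDH was measured in spent medium; activity was fitted relative to DMSO vehicle.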

[16] = ATG_XTT_Cytotoxicity: Cytotoxicity Assessment in the Attagene TRANS-FACTORIAL HepG2 Assay (AID 2283584; active = hit-call score of the fitted dose curve at least 0.9, where 1 is the maximum;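 as to AC50: cells exposed to compound for 24 h before reading; active means loss of viability signal versus DMSO baseline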)
Method in brief: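 HepG2 human liver cells, transiently transfected with multiple GAL4-UAS reporter units, were dosed and read at 24 h by XTT as cell number. Loss of signal was fitted relative to DMSO negative control baseline.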

[17] = molecular target: Cellular tumor antigen p53 (Homo sapiens) (UniProt P04637); assay: TOX21_p53_BLA_p2_ratio: Tox21 HCT-116 p53 Agonism Beta-lactamase Assay, Ratio, Phase 2 (AID 2283592; active = hit-call score of the fitted dose curve at least 0.9, where 1 is the maximum)
Method in brief: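 HCT116 cells carrying a p53-responsive beta-lactamase reporter were plated, incubated 5 h at 37C, then dosed with compounds in DMSO (217-fold dilution) for 16 h. CCF4-AM substrate was added for 2 h at room temperature; the 460/530 nm emission ratio gave gain-of-signal activity relative to DMSO.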

Measured: AC50

Sequence of Nuclear factor erythroid 2-related factor 2 (Homo sapiens) (Q16236 whole entry, looked up): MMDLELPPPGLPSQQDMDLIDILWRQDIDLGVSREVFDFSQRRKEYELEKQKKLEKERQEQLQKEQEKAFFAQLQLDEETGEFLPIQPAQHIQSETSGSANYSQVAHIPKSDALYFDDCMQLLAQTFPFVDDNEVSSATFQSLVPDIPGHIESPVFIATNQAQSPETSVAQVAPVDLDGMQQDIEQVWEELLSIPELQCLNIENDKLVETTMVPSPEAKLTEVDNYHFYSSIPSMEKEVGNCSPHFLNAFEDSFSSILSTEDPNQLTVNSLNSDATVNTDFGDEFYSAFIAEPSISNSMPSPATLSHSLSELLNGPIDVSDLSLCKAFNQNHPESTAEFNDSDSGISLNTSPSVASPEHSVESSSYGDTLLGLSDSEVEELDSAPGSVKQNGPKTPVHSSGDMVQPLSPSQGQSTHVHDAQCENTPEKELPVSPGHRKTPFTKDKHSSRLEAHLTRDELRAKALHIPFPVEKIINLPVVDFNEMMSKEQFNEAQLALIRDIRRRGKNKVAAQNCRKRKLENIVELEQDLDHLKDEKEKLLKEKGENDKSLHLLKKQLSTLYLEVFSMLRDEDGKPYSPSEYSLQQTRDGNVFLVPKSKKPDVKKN
Sequence of Signal transducer and activator of transcription 3 (Homo sapiens) (P40763 whole entry, looked up): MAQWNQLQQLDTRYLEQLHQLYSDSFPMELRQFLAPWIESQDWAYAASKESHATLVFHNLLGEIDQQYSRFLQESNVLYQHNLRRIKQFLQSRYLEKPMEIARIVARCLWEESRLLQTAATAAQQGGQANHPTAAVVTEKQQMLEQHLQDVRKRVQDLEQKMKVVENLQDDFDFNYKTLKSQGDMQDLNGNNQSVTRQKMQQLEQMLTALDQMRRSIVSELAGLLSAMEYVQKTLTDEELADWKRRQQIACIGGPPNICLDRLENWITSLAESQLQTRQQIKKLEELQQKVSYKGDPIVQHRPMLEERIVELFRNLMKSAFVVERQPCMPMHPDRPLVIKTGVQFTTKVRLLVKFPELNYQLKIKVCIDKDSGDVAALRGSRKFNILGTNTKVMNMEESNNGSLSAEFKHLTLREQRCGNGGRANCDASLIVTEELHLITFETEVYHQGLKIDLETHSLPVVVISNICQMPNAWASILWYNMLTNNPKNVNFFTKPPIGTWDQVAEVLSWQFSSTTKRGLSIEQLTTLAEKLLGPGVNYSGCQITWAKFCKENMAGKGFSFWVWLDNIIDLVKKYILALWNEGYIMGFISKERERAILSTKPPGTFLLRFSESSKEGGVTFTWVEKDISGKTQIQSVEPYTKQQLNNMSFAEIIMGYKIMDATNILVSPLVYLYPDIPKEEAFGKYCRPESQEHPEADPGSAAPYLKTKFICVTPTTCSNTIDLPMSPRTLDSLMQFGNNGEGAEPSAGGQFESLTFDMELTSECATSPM
Sequence of Cellular tumor antigen p53 (Homo sapiens) (P04637 whole entry, looked up): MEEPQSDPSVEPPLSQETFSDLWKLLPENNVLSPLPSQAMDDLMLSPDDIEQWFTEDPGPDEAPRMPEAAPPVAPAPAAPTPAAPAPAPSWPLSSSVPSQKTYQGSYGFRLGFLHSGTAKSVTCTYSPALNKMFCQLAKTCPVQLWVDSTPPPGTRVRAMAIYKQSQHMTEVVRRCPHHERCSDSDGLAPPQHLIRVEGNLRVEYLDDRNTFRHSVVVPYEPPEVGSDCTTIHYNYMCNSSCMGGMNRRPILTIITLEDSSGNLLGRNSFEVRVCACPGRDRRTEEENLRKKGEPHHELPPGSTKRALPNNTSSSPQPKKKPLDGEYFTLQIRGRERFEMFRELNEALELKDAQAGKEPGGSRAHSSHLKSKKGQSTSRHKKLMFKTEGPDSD

Oc1cc(Cl)ccc1Oc1ccc(Cl)cc1Cl
active: [1] 86 µM | [2] 82 µM and 88.4 µM | TIMP1, TIMP1 (gene 7076) 10.1 µM | [10] 10.1 µM | [11] 94.7 µM | [13] 51 µM | [15] 78.6 µM and 78.2 µM and 78 µM | [16] 66.3 µM and 51.2 µM and 39.8 µM | [17] 73.1 µM
inactive: [1] | [2] | [3] | [4] | [5] | [6] | [7] | [8] | [9] | TIMP1, TIMP1 (gene 7076) | [10] | [11] | [12] | [13] | [14] | [16] | [17]

CCN(CC)C(=O)SCc1ccc(Cl)cc1
not listed: [4] | [16] | [17]
inactive: all other assays above

CNC(=O)Oc1cccc(N=CN(C)C)c1
not listed: [4] | [15] | [16] | [17]
inactive: all other assays above

O=C(O)C(F)(F)C(F)(F)C(F)(F)C(F)(F)C(F)(F)C(F)(F)C(F)(F)F
active: [2] 26.9 µM and 21.7 µM | [11] 26.1 µM | [12] 3.11 µM and 7.73 µM | [14] 50 µM
inactive: [1] | [3] | [5] | [6] | [7] | [8] | [9] | TIMP1, TIMP1 (gene 7076) | [10] | [11] | [13] | [14] | [15] | [16] | [17]

CC(C)(C)C(O)/C(=C\c1ccc(Cl)cc1Cl)n1cncn1 (configuration not stated)
active: [1] 21 µM | [2] 29.4 µM | [3] 75.3 µM | [6] 69 µM | [7] 35.2 µM | TIMP1, TIMP1 (gene 7076) 69.2 µM | [12] 69.2 µM | [13] 36.4 µM | [15] 72.9 µM | [16] 56.3 µM
inactive: [4] | [5] | [8] | [9] | [10] | [11] | [14] | [17]
